# Hit rate of the full screen: of about 5,500 compounds, about 2,000 (36%) were called active. Roughly 18% stayed inconclusive and do not appear here. This is one part of the list. Unmarked numbers belong to inactive results. Cut-off read from the data, not from the text of the source: active = normalized growth mostly below about 0.91 (no sharp cut-off); inconclusive = no clear call, values can overlap the other calls; inactive = mostly above about 0.92.
# Assay: chemical genetic growth profiling, strain panel (AID 1159580);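 note: tested at 20 µM; growth read once vehicle control cultures reached saturation at 30 °C; 1 = growth at the plate median or of vehicle wells; lower values mean less growth of the strain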
# Details: growth OD
structure (smiles),measurement,setting,value
Cc1c(Cl)cccc1Nc1ccccc1C(=O)O,normalized growth,"S. cerevisiae deletion strains, locus YJR075W, strain HOC1, stronger effect = lower value",0.852 (active)
same,normalized growth,"S. cerevisiae deletion strains, locus YKL009W, strain mrt4, stronger effect = lower value",0.788 (active)
same,normalized growth,"S. cerevisiae deletion strains, locus YKL068W, stronger effect = lower value",0.954
same,normalized growth,"S. cerevisiae deletion strains, locus YKL085W, strain MDH1 (second series), stronger effect = lower value",0.922 (active)
same,normalized growth,"S. cerevisiae deletion strains, locus YKL085W, strain MDH1, stronger effect = lower value",0.922 (active)
same,normalized growth,"S. cerevisiae deletion strains, locus YKL160W, strain elf1, stronger effect = lower value",0.764 (active)
same,normalized growth,"S. cerevisiae deletion strains, locus YKL190W, strain CNB1, stronger effect = lower value",0.863 (active)
same,normalized growth,"S. cerevisiae deletion strains, locus YKR001C, strain vps1, stronger effect = lower value",0.52 (active)
same,normalized growth,"S. cerevisiae deletion strains, locus YKR026C, strain gcn3, stronger effect = lower value",0.79 (active)
same,normalized growth,"S. cerevisiae deletion strains, locus YKR091W, strain srl3, stronger effect = lower value",0.829 (active)
same,normalized growth,"S. cerevisiae deletion strains, locus YLL001W, strain dnm1, stronger effect = lower value",0.814 (active)
same,normalized growth,"S. cerevisiae deletion strains, locus YLL026W, stronger effect = lower value",0.831 (active)
same,normalized growth,"S. cerevisiae deletion strains, locus YLL041C, strain sdh2, stronger effect = lower value",0.818 (active)
same,normalized growth,"S. cerevisiae deletion strains, locus YLR027C, strain aat2, stronger effect = lower value",0.819 (active)
same,normalized growth,"S. cerevisiae deletion strains, locus YLR039C, strain RIC1, stronger effect = lower value",0.537 (active)
same,normalized growth,"S. cerevisiae deletion strains, locus YLR058C, strain SHM2, stronger effect = lower value",0.849 (active)
same,normalized growth,"S. cerevisiae deletion strains, locus YLR102C, strain apc9, stronger effect = lower value",0.788 (active)
same,normalized growth,"S. cerevisiae deletion strains, locus YLR113W, strain HOG1, stronger effect = lower value",0.566 (active)
same,normalized growth,"S. cerevisiae deletion strains, locus YLR221C, strain rsa3, stronger effect = lower value",0.777 (active)
same,normalized growth,"S. cerevisiae deletion strains, locus YLR258W, strain gsy2, stronger effect = lower value",0.831 (active)
same,normalized growth,"S. cerevisiae deletion strains, locus YLR262C, strain YPT6 (second series), stronger effect = lower value",0.48 (active)
same,normalized growth,"S. cerevisiae deletion strains, locus YLR262C, strain YPT6, stronger effect = lower value",0.491 (active)
same,normalized growth,"S. cerevisiae deletion strains, locus YLR268W, strain sec22, stronger effect = lower value",0.724 (active)
same,normalized growth,"S. cerevisiae deletion strains, locus YLR320W, strain mms22, stronger effect = lower value",0.59 (active)
same,normalized growth,"S. cerevisiae deletion strains, locus YLR330W, strain CHS5, stronger effect = lower value",0.82 (active)
same,normalized growth,"S. cerevisiae deletion strains, locus YLR342W, strain FKS1 (second series), stronger effect = lower value",0.671 (active)
same,normalized growth,"S. cerevisiae deletion strains, locus YLR342W, strain FKS1, stronger effect = lower value",0.795 (active)
same,normalized growth,"S. cerevisiae deletion strains, locus YLR357W, strain rsc2, stronger effect = lower value",0.93
same,normalized growth,"S. cerevisiae deletion strains, locus YLR370C, strain arc18, stronger effect = lower value",0.808 (active)
same,normalized growth,"S. cerevisiae deletion strains, locus YLR371W, strain rom2, stronger effect = lower value",0.838 (active)
same,normalized growth,"S. cerevisiae deletion strains, locus YLR384C, strain iki3, stronger effect = lower value",0.832 (active)
same,normalized growth,"S. cerevisiae deletion strains, locus YLR418C, strain cdc73, stronger effect = lower value",0.591 (active)
same,normalized growth,"S. cerevisiae deletion strains, locus YML016C, strain PPZ1, stronger effect = lower value",0.857 (active)
same,normalized growth,"S. cerevisiae deletion strains, locus YML032C, strain rad52, stronger effect = lower value",0.792 (active)
same,normalized growth,"S. cerevisiae deletion strains, locus YML120C, strain ndi1, stronger effect = lower value",0.723 (active)
same,normalized growth,"S. cerevisiae deletion strains, locus YML124C, strain tub3, stronger effect = lower value",0.787 (active)
same,normalized growth,"S. cerevisiae deletion strains, locus YMR058W, strain fet3, stronger effect = lower value",0.79 (active)
same,normalized growth,"S. cerevisiae deletion strains, locus YMR078C, strain ctf18, stronger effect = lower value",0.761 (active)
same,normalized growth,"S. cerevisiae deletion strains, locus YMR125W, strain sto1, stronger effect = lower value",0.781 (active)
same,normalized growth,"S. cerevisiae deletion strains, locus YMR129W, stronger effect = lower value",0.823 (active)
same,normalized growth,"S. cerevisiae deletion strains, locus YMR205C, strain PFK2, stronger effect = lower value",0.673 (active)
same,normalized growth,"S. cerevisiae deletion strains, locus YMR223W, strain ubp8, stronger effect = lower value",0.795 (active)
same,normalized growth,"S. cerevisiae deletion strains, locus YMR231W, strain pep5, stronger effect = lower value",0.813 (active)
same,normalized growth,"S. cerevisiae deletion strains, locus YMR263W, strain SAP30, stronger effect = lower value",0.824 (active)
same,normalized growth,"S. cerevisiae deletion strains, locus YMR307W, strain GAS1, stronger effect = lower value",0.557 (active)
same,normalized growth,"S. cerevisiae deletion strains, locus YNL067W, strain RPL9B, stronger effect = lower value",0.846 (active)
same,normalized growth,"S. cerevisiae deletion strains, locus YNL071W, strain lat1, stronger effect = lower value",0.569 (active)
same,normalized growth,"S. cerevisiae deletion strains, locus YNL153C, strain GIM3, stronger effect = lower value",0.849 (active)
same,normalized growth,"S. cerevisiae deletion strains, locus YNL183C, strain NPR1, stronger effect = lower value",0.641 (active)
same,normalized growth,"S. cerevisiae deletion strains, locus YNL209W, strain ssb2, stronger effect = lower value",0.869 (active)
same,normalized growth,"S. cerevisiae deletion strains, locus YNL233W, strain BNI4, stronger effect = lower value",0.797 (active)
same,normalized growth,"S. cerevisiae deletion strains, locus YNL248C, strain rpa49, stronger effect = lower value",0.886 (active)
same,normalized growth,"S. cerevisiae deletion strains, locus YNL250W, strain rad50, stronger effect = lower value",0.941
same,normalized growth,"S. cerevisiae deletion strains, locus YNL271C, strain bni1, stronger effect = lower value",0.919 (active)
same,normalized growth,"S. cerevisiae deletion strains, locus YNL298W, strain CLA4, stronger effect = lower value",0.842 (active)
same,normalized growth,"S. cerevisiae deletion strains, locus YNL307C, strain MCK1, stronger effect = lower value",0.437 (active)
same,normalized growth,"S. cerevisiae deletion strains, locus YNL322C, strain KRE1 (second series), stronger effect = lower value",0.856 (active)
same,normalized growth,"S. cerevisiae deletion strains, locus YNL322C, strain KRE1, stronger effect = lower value",0.876 (active)
same,normalized growth,"S. cerevisiae deletion strains, locus YNR049C, strain mso1, stronger effect = lower value",0.822 (active)
same,normalized growth,"S. cerevisiae deletion strains, locus YNR052C, strain pop2, stronger effect = lower value",0.821 (active)
same,normalized growth,"S. cerevisiae deletion strains, locus YOL006C, strain TOP1, stronger effect = lower value",0.656
same,normalized growth,"S. cerevisiae deletion strains, locus YOL012C, strain htz1",0.632
same,normalized growth,"S. cerevisiae deletion strains, locus YOL147C, strain pex11, stronger effect = lower value",0.765 (active)
same,normalized growth,"S. cerevisiae deletion strains, locus YOR001W, strain rrp6, stronger effect = lower value",0.8 (active)
same,normalized growth,"S. cerevisiae deletion strains, locus YOR061W, strain CKA2, stronger effect = lower value",0.852 (active)
same,normalized growth,"S. cerevisiae deletion strains, locus YOR069W, strain VPS5, stronger effect = lower value",0.864 (active)
same,normalized growth,"S. cerevisiae deletion strains, locus YOR070C, strain gyp1, stronger effect = lower value",0.802 (active)
same,normalized growth,"S. cerevisiae deletion strains, locus YOR080W, strain dia2, stronger effect = lower value",0.855 (active)
same,normalized growth,"S. cerevisiae deletion strains, locus YOR083W, strain WHI5, stronger effect = lower value",0.767 (active)
same,normalized growth,"S. cerevisiae deletion strains, locus YOR106W, strain vam3, stronger effect = lower value",0.745 (active)
same,normalized growth,"S. cerevisiae deletion strains, locus YOR136W, strain idh2, stronger effect = lower value",0.893 (active)
same,normalized growth,"S. cerevisiae deletion strains, locus YOR144C, strain elg1, stronger effect = lower value",0.812 (active)
same,normalized growth,"S. cerevisiae deletion strains, locus YOR184W, strain ser1, stronger effect = lower value",0.578 (active)
same,normalized growth,"S. cerevisiae deletion strains, locus YOR231W, strain MKK1, stronger effect = lower value",0.644 (active)
same,normalized growth,"S. cerevisiae deletion strains, locus YOR265W, strain rbl2, stronger effect = lower value",0.828 (active)
same,normalized growth,"S. cerevisiae deletion strains, locus YOR270C, strain vph1, stronger effect = lower value",0.565 (active)
same,normalized growth,"S. cerevisiae deletion strains, locus YOR290C, strain snf2, stronger effect = lower value",0.716 (active)
same,normalized growth,"S. cerevisiae deletion strains, locus YOR316C, strain cot1, stronger effect = lower value",0.79 (active)
same,normalized growth,"S. cerevisiae deletion strains, locus YPL051W, strain arl3, stronger effect = lower value",0.656 (active)
same,normalized growth,"S. cerevisiae deletion strains, locus YPL055C, strain LGE1, stronger effect = lower value",0.794
same,normalized growth,"S. cerevisiae deletion strains, locus YPL078C, strain atp4, stronger effect = lower value",0.646 (active)
same,normalized growth,"S. cerevisiae deletion strains, locus YPL106C, strain sse1, stronger effect = lower value",0.985
same,normalized growth,"S. cerevisiae deletion strains, locus YPL240C, strain hsp82, stronger effect = lower value",0.831 (active)
same,normalized growth,"S. cerevisiae deletion strains, locus YPL241C, strain CIN2, stronger effect = lower value",0.852 (active)
same,normalized growth,"S. cerevisiae deletion strains, locus YPL256C, strain CLN2, stronger effect = lower value",0.643 (active)
same,normalized growth,"S. cerevisiae deletion strains, locus YPR119W, strain clb2, stronger effect = lower value",0.779 (active)
same,normalized growth,"S. cerevisiae deletion strains, locus YPR141C, strain kar3, stronger effect = lower value",0.95
same,normalized growth,"S. cerevisiae deletion strains, locus YPR163C, strain tif3, stronger effect = lower value",0.784 (active)
same,normalized growth,"S. cerevisiae deletion strains, locus YPR167C, strain met16, stronger effect = lower value",0.805 (active)
same,normalized growth,"S. cerevisiae deletion strains, strain wtn01, stronger effect = lower value",0.8 (active)
same,normalized growth,"S. cerevisiae strains, strain wild type, stronger effect = lower value",0.857 (active)

# From PubChem BioAssay AID1159580 (chemical genetic matrix, 2015)
